This is a sample that favours compounds with a hit; in the whole collection about 27% have one here.
CYP2C19 act: activators of human cytochrome P450 2C19. recombinant CYP2C19, luciferin-H EGE luminescence; stronger effect = higher value; 0 = fully inhibited enzyme, 1 = untreated enzyme. activation factor at 5 µM. 96,000 tested, under 10 active. AID 1025. P33261;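 active means activation factor of at least 2 at 5 µM in the primary screen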;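 further: 0 = wells with 2.5 mM tranylcypromine and 1 = vehicle-only wells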
EphB4 ephrin blk: blocks human EphB4 binding to ephrin-B2. EphB4 LBD / TNYL-RAW-Alexa532 peptide, fluorescence polarization. inhibition, % at 7 µM. AID 720. 97,000 tested, 0.15% active;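 active means inhibition above the screen-wide mean inhibition plus 3 SD, cut at about 15% in these data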;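 further: 0% = DMSO wells and 100% = excess unlabeled TNYL-RAW peptide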
Target sequence (P54760 whole entry, looked up, the tested form may be a part): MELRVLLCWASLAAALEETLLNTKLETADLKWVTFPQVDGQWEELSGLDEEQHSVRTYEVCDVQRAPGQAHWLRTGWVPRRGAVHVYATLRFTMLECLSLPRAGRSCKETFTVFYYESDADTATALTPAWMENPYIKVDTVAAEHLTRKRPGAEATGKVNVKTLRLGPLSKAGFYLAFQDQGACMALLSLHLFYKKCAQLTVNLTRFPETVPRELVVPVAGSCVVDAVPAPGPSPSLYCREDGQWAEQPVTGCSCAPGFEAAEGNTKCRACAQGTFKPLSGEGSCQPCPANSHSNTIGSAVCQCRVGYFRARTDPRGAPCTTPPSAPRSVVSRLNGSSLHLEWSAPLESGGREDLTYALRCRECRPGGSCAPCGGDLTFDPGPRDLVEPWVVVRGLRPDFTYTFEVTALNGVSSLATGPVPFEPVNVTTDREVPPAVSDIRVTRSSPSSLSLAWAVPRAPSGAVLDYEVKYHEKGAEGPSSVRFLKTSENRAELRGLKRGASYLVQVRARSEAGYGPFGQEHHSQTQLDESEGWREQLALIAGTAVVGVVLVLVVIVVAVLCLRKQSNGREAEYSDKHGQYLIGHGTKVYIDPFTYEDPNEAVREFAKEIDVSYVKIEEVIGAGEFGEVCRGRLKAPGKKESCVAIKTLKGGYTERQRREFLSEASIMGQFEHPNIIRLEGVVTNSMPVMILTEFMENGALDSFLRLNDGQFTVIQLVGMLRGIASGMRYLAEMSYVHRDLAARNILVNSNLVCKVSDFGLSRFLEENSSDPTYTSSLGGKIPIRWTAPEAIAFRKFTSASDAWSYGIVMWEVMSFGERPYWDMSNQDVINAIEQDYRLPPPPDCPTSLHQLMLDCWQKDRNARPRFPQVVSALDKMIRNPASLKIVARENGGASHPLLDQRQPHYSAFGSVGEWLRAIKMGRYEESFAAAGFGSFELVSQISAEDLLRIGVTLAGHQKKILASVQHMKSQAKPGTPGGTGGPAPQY
CYP2C19 inhib: inhibitors of human CYP2C19; 96,000 tested, 21% active; inhibition, % at 5 µM; CYP2C19 Supersomes, luciferin-H EGE luminescence, 30 min;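 active means CYP2C19 inhibition above a set limit at 5 µM in the primary screen, cut at about 50% in these data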;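 further: plate controls were negative control wells for no effect and 2.5 mM tranylcypromine positive control for full effect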
CYP2C9 inh: inhibitors of human CYP2C9; 96,000 tested, 20% active; CYP2C9 Supersomes, luciferin-H conversion, luminescence; P11712; inhibition, % at 5 µM;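 active means blocking of liver enzyme CYP2C9 beyond about 50% at 5 µM, limit read from the data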
CYP2C9 act: CYP2C9 (human) activation. recombinant CYP2C9, luciferin-H conversion, luminescence; stronger effect = higher value; factor 1 = untreated enzyme, 0 = blocked. 96,000 tested, 1.4% active. activation factor at 5 µM. P11712. AID 1024;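 active means activation factor of 2 or more for CYP2C9 at a 5 µM dose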;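 further: 0 = sulfaphenazole-blocked wells and 1 = vehicle-only wells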
Starred values were filed as active, the others as inactive; . = not tested or not shown.

SMILES	CYP2C19 act	EphB4 ephrin blk	CYP2C19 inhib	CYP2C9 inh	CYP2C9 act
CC(NCC1(N2CCOCC2)CCCCC1)C(=O)N1CCc2ccccc21 (stereo not drawn)	0.9	-12.0	11.2	9.3	0.9
CCOC(=O)C1=C(C)NC(=O)NC1	0.9	-2.3	6.1	15.4	0.8
Nn1c(SCc2nc3ccccn3c2Br)nnc1-c1cccnc1	0.9	4.0	8.6	-152.8	2.5*
CCOC(=O)N1CCN(C(=O)c2oc3ccc(S(=O)(=O)N4CCOCC4)cc3c2C)CC1	0.4	.	55.0*	75.1*	0.2
O=C(CN1C(=O)C2CC=CCC2C1=O)Nc1nnc(SCc2c(Cl)cccc2Cl)s1 (stereo not drawn)	1	2.5	-1.1	7.4	0.9
COCC(=O)Nc1cc(OC)ccc1OC	0.9	-1.7	5.7	-21.1	1.2
O=C(NC1=NCCS1)C1Cc2ccccc2CN1C(=O)c1ccccc1 (stereo not drawn)	0.2	4.6	78.9*	41.6	0.6
CCCN1C2=C(C(=O)CC(C)(C)C2)C(c2ccc(F)cc2)C2=C1c1ccccc1C2=O (stereo not drawn)	1.1	1.4	-14.2	74.6*	0.3
O=C(CN1CCN(c2ccccc2)CC1)c1ccc2cc[nH]c2c1	0.6	-0.2	42.8	11.4	0.9
CCOc1c(C(N)=O)c(-c2ccccc2)c2c(=O)[nH]c3ccccc3n12	0.9	-0.1	12.8	18.7	0.8
O=c1ccn(CCOc2ccc(Cl)cc2)c(=O)[nH]1	0.4	-3.4	59.4*	42.3	0.6
COC(=O)c1ccc(CSc2nc3c(cnn3-c3ccc(C)cc3)c(=O)[nH]2)o1	.	-5.5	.	.	.
COc1ccccc1CNC(=O)c1oc2ccc(S(=O)(=O)N3CCCC3)cc2c1C	0.5	-1.0	47.4	72.8*	0.3
O=C(Oc1ccc(C(=S)N2CCOCC2)cc1Br)c1cc(Cl)ccc1Cl	1	-1.2	3.8	-136.7	2.4*
COc1ccc([N+](=O)[O-])cc1NCc1ccccc1C	0.3	9.4	67.8*	68.8*	0.3
Cc1cc(=O)oc2cc(OCC(=O)N3CCc4ccccc4C3)ccc12	0.5	3.7	45.1	24.9	0.8
O=C1c2ccccc2C(Nc2ccc(S(=O)(=O)N3CCCCC3)cc2)N1Cc1ccco1 (stereo not drawn)	0.6	6.3	35.5	89.8*	0.1
COc1ccc(-n2c(C)n[nH]c2=O)cc1OC	1.1	-1.4	-6.9	15.4	0.8
COC(=O)[C@@H](NC(=O)Nc1ccccc1F)C(C)C	0.8	5.3	16.9	-4.2	1
O=C(Oc1ccc(-c2nnco2)cc1)N1CCCCC1	0.2	-0.4	77.4*	29.5	0.7
CC(=O)NC(=O)Nc1sc(=S)n(C)c1C	0.9	-1.9	11.3	7.0	0.9
COc1ccc(OC)c(NC(=O)CSc2ncccn2)c1	0.7	-1.6	31.3	-6.5	1.1
Cc1ccccc1Cc1c(C)nc2c(C(=O)NCc3ccco3)cnn2c1C	0.4	2.4	56.2*	86.6*	0.1
COc1ccccc1OC(=O)c1ccc(S(=O)(=O)N(C)C)cc1	0.6	12.2	36.5	52.5*	0.5
O=C(O)COc1ccc(/C=N/NC(=O)C2CCCN2S(=O)(=O)c2ccc(Cl)cc2)cc1 (stereo not drawn)	0.8	3.9	15.6	9.0	0.9
SMILES	CYP2C19 act	EphB4 ephrin blk	CYP2C19 inhib	CYP2C9 inh	CYP2C9 act
O=c1cc(CN2CCN(CCO)CC2)c2cc3c(cc2o1)CCC3	1	5.0	0.9	-13.1	1.1
Cc1ccc(NC(=O)CCc2nnc(SCC(=O)Nc3ccccc3C)n2C)cc1Cl	0.9	-3.7	9.7	8.8	0.9
CCc1ccc(C(=O)COC(=O)c2ccc(-c3nnc(-c4ccccc4)o3)cc2)cc1	0.4	4.1	63.9*	-7.6	1.1
COc1ccc(C(c2nnnn2Cc2ccccc2)N2CCN(c3nc4ccccc4s3)CC2)cc1OC (stereo not drawn)	.	1.7	.	.	.
Cc1cccc(-n2ncc3c(NCCN4CCOCC4)ncnc32)c1	.	-5.3	.	.	.
Cc1ccc(C)n1-n1c(C)nc2sc(-c3ccccc3)cc2c1=O	0.9	1.2	11.7	11.9	0.9
O=S(=O)(Nc1cccnc1Cl)c1ccc2c(c1)OCCO2	0.8	-0.7	21.8	20.4	0.8
CC(Sc1ccccn1)C(=O)Nc1ccc(S(N)(=O)=O)cc1 (stereo not drawn)	0.8	1.7	17.6	17.2	0.8

Source: PubChem BioAssay (several laboratories)
